Shown are actives, neighbours in structure and some others; about 9.3% of the full set was active somewhere.
ELG1 genotoxic – qHTS screen for small molecules that induce genotoxicity in human embryonic kidney (HEK293T) cells expressing luciferase-tagged ELG1; Potency, µM (titrated, usually from 46 µM), for inactives: at the highest dose activity change, positive = activation, actives largely listed as activators; HEK293T ELG1-luciferase reporter, luminescence, 16 h; AID 504466, 2011; hit rate 1.3% among 330,000; also: % of control where 0% means no effect; nearly all actives have a fitted effect of over 60% in size
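16 hr compound incubation (37 °C, 5% CO2) of HEK293T cells carrying luciferase-tagged ELG1; luciferase then measured by ONE-Glo luminescence after 30 min at RT.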
NPC1 promoter act – qHTS Assay for NPC1 Promoter Activators; Huh7 NPC1 promoter luciferase reporter, 24 h; Potency, µM (series often up to 9.22 µM), inactives show at the top dose activation, most hits filed as activators; hit rate 2.4% among 320,000; also: % of control where 0% means no effect; nearly all actives have a fitted effect of over 60% in size
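Luciferase expression driven by the NPC1 promoter was measured in stably transfected Huh7 cells after a 24 h compound incubation, using a luciferase reagent and a luminescence read.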
ELG1 repair inh – qHTS screen for small molecules that inhibit ELG1-dependent DNA repair in human embryonic kidney (HEK293T) cells expressing luciferase-tagged ELG1; hit rate 2.3% among 330,000; HEK293T ELG1-luciferase reporter, luminescence, 16 h; DNA damage induced by 5-fluorouridine; Potency, µM (highest dose often 46.1 µM), for inactives: top-dose activity change, negative = inhibition, usual class: inhibitors; AID 504467, 2011; also: % is scaled to controls: 0 for no effect and ±100 for the full control effect; nearly all actives have a fitted effect of over 55% in size
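Luminescence from the luciferase reporter, measured 30 min after ONE-Glo reagent at room temperature, was the read-out. Beforehand, 2,000 cells per well were exposed for 16 hr at 37 °C to 5-fluorouridine together with compound or vehicle.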
Rab9 prom act – qHTS Assay for Rab9 Promoter Activators; Huh7 Rab9 promoter-luciferase reporter, luminescence, 24 h; Potency, µM (series often up to 9.22 µM), for inactives: at the top dose activation, negative = inhibition, hits mostly activators; hit rate 2.8% among 320,000; AID 485297, 2010; also: % of control where 0% means no effect; nearly all actives have a fitted effect of over 60% in size
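Cell-based reporter: Huh7 stable for Rab9 promoter-driven luciferase, plated in reduced-serum medium with 10% FBS at 1500 cells/well, compound-treated 24 h at 37 °C, luminescence read after 10 min reagent.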
FLuc counter – qHTS profiling assay for firefly luciferase inhibitor/activator using purifed enzyme and Km concentrations of substrates (counterscreen for miR-21 project); purified FLuc, Km substrates, luminescence inhibition; Potency, µM (titrated, usually from 57.5 µM), inactives show top-dose activity change, negative = inhibition, usual class: inhibitors; hit rate 6.9% among 360,000; AID 588342, 2011;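 also: plate controls were vehicle for no effect and reference inhibitor for full effect; nearly all actives have a fitted effect of over 55% in size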
Target sequence (P08659 whole entry, looked up): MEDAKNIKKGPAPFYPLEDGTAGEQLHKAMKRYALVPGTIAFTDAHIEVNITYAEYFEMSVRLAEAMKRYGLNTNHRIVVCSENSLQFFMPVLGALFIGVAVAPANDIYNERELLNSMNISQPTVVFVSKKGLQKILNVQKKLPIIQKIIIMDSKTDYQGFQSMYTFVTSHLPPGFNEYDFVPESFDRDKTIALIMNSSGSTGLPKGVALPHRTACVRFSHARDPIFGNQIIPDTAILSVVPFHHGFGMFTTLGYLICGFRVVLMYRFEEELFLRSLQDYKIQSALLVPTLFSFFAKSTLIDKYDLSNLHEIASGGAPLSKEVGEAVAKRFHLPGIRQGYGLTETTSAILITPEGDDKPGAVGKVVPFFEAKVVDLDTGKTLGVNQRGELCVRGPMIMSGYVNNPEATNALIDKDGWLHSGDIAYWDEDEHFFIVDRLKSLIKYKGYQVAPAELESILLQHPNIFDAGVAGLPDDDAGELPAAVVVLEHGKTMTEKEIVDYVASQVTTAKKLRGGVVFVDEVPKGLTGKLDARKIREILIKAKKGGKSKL
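Biochemical qHTS of compounds, final roughly 60 µM downward over six points, against 10 nM purified firefly luciferase using Km concentrations of substrates (10 uM D-luciferin, 10 uM ATP) in Tris acetate pH 7.5 buffer; luminescence output.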
SMN2 splice up – qHTS Assay for Enhancers of SMN2 Splice Variant Expression. HEK293 SMN2-luciferase splicing reporter, luminescence, 30-36 h. Potency, µM (titrated, usually from 46.1 µM), without a hit: top-dose activity change, positive = activation, actives largely listed as activators. AID 1458, 2008. hit rate 2.8% among 210,000; also: % of control where 0% means no effect; nearly all actives have a fitted effect of over 55% in size
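qHTS luciferase splicing reporter: luminescence rises when SMN2 exon 7 is included in transfected HEK293 cells. Compound exposure lasted 30-36 h at 37C, with 4.5 mM final sodium butyrate as control, followed by a ONE-Glo read.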
The depositor's hits bear a star; ? = inconclusive; . = no result shown; [ ] = remark or other dose. Calls follow the shape of the dose curve; as a rule, active = well fitted curve in the direction sought with a large enough effect; inconclusive = small, poorly fitted or top-dose-only effect, or another doubt; inactive = no such curve, though single readings can be large; an effect the other way counts as inactive or inconclusive. Potency is read from the fitted curve at half-maximal effect.

SMILES | ELG1 genotoxic | NPC1 promoter act | ELG1 repair inh | Rab9 prom act | FLuc counter | SMN2 splice up
COCCNC(=O)COC(=O)c1ccc(S(=O)(=O)N2CCOCC2)cc1 | 1% | -3% | 0% | -3% | -2% | .
Cc1c(C(=O)NCc2cccnc2)sc2nc(-c3ccc(F)cc3)cn12 | ? | 25% | ? | 16% | 19µM* | -78%
CNC(=O)COc1ccccc1C(=O)Nc1ccc2c(c1)oc1ccccc12 | 1% | -18% | ? | -38% | 3.8µM* | -12%
O=C(c1ccccc1)c1cc(F)c(N2CCOCC2)cc1Cl | -6% | 0% | 19% | 0% | ? | -10%
O=C(Nc1ccccc1)c1ccc(-c2ccc([N+](=O)[O-])cc2)o1 | 14% | ? | ? | 22% | 13µM* | .
COc1ccc(C(=O)N2c3nc(-c4ccco4)nn3C3(CCCCC3)[C@@H]3CCCC[C@@H]32)cc1OC | . | . | . | . | 0% | .
COc1ccc(NC(=O)Nc2ccc3c(c2)N(C)C(=O)CS3)cc1Cl | -2% | -1% | ? | 1% | 17µM* | -22%
CC(=O)Nc1ccc(S(=O)(=O)N(Cc2ccco2)Cc2cc3ccccc3[nH]c2=O)cc1 | -6% | -2% | ? | 4% | 4% | .
Cc1ccc(S(=O)(=O)C2(C(=O)N3CCCC(C)C3)CC2)cc1 (configuration not stated) | 1% | 14% | 25% | 0% | 2% | -5%
Cc1ccc2nc(-c3ccccc3)cc(C(=O)N(C)CC(=O)Nc3ccccc3Br)c2c1 | -10% | 1% | ? | -1% | 17µM* | .
Cc1cc(NC(=O)c2cc(C)on2)no1 | 15% | 4% | ? | 1% | -1% | 10%
CCOc1ccc2nc(NC(=O)Cn3c(C)csc3=O)sc2c1 | 12% | 14% | ? | 7% | 4.8µM* | .
Cc1cc(C)c2nc(N3CCN(C(=O)c4ccco4)CC3)sc2c1 | 5% | 27% | ? | ? | 17µM* | .
COc1ccccc1NC(=O)Nc1nc(CC(=O)NCc2cccnc2)cs1 | 0% | -4% | -3% | 1% | ? | .
CCOc1ccc2nc(N3CCCC(C(=O)NCCc4ccc(C)cc4)C3)sc2c1 (configuration not stated) | . | . | . | . | -18% | 13%
COc1cccc(-n2c(C)cc(/C=C3/C(=N)N4C(=NC3=O)SN=C4S(C)(=O)=O)c2C)c1 | 5% | 1% | ? | 1% | 5.4µM* | 20%
O=c1cc(/C=C/c2ccccc2)oc2ccccc12 | 2.6µM* | ? | ? | 2.2µM* | 6µM* | 11µM*
NC(=O)c1ccccc1N/C=C/C(=O)c1ccc(F)cc1 | ? | 0.71µM* | ? | 1µM* | 0.76µM* | 18µM*
O=C(/C=C/Sc1ccc(C(F)(F)F)cn1)c1ccccc1 | 6% | -14% | 21% | -38% | 0.54µM* | .
CN1CCN(c2cc(-c3ccccc3)nc3cc(-c4ccc(F)cc4)nn23)CC1 | -17% | 0% | 23µM* | 1% | 4% | -9%
COc1ccc(CNC(=O)CN2C(=O)CSc3ccc(S(=O)(=O)N4CCOCC4)cc32)cc1 | -1% | -4% | 8% | 2% | -1% | .
COc1ccc(Cl)cc1NC(=S)N(CCCN1CCOCC1)Cc1cn(C)c2ccccc12 | 0% | -1% | -26% | -1% | 6% | -1%[1.84 µM]
CCc1ccc[n+](-c2[nH]c(=O)sc2/C=N/N=C(\[O-])CCn2c3ccccc3c3ccccc32)c1 | 0% | 1% | 16% | -1% | 0% | .
Cn1c2ccccc2c2cnn(CC(=O)O)c(=O)c21 | 3% | -3% | -4% | -6% | 3% | -17%
C/C(=N\NC(=O)c1ccncc1)C12CC3CC(CC(C3)C1)C2 | -1% | 2% | -15% | 0% | -3% | -3%
SMILES | ELG1 genotoxic | NPC1 promoter act | ELG1 repair inh | Rab9 prom act | FLuc counter | SMN2 splice up
Cn1nnnc1SCc1ccc(C(=O)Nc2ccccc2F)cc1 | ? | ? | ? | ? | ? | 2%
Oc1cc(NCc2ccccc2)cc2cccnc12 | . | -31% | . | -18% | ? | .
COC(=O)c1ccc(-c2ccc(/C=N/N3C(=O)C4C5C=CC(CC5)C4C3=O)o2)cc1 (configuration not stated) | -7% | 3.2µM* | ? | 3.2µM* | 24µM* | 5µM*
C[C@H](NC(=O)[C@H](Cc1ccccc1)n1c(=O)[nH]c2ccccc2c1=O)C(=O)N1CCC(C(=O)O)CC1 | -2% | 21% | -4% | -5% | 1% | .
Cc1ccc(-n2ncc3c2CCCC3NC(=O)CCN2CCCC2=O)cc1C (configuration not stated) | -1% | 1% | 1% | -2% | -1% | .
Cc1ccc2nc(N3CCN(C(=O)C4COc5ccccc5O4)CC3)sc2c1 (configuration not stated) | . | . | . | . | 8.5µM* | .
COc1cccc2c1OCC(C(=O)Nc1nccs1)=C2 | ? | 2.2µM* | ? | 2µM* | 5.4µM* | .
Cc1cc(C)c2nc(N3CCCC(C(=O)NC4CCCC4)C3)sc2c1 (configuration not stated) | 7%[9.26 µM] | 30% | ? | ? | 9.5µM* | .
Cc1cnc(C(=O)Nc2ccc(C)c(S(=O)(=O)N(C)C)c2)cn1 | -1% | 11% | ? | 1% | -16% | 20%
Cc1cccc(N2CCN(C(=O)c3ccc(NC(=O)c4nsc5ccccc45)cc3)CC2C)c1 (configuration not stated) | . | . | . | . | 4.8µM* | .
O=C1/C(=C/c2ccc(C(=O)O)cc2)CCC/C1=C\c1ccc(C(=O)O)cc1 | 2% | -1% | 1% | 0% | 3% | 18%
CC(C)Oc1ccc(CCC(=O)N/N=C/c2ccc3c(c2)OCO3)cc1 | -6% | 3% | -9% | -2% | ? | .
COc1ccc(N(C(=O)c2csnn2)C(C(=O)NC2CCCC2)c2ccccc2)cc1 (configuration not stated) | -1% | -2% | 4% | 0% | -1% | .
CCn1c2ccccc2c2nc3cc(OC)c(OC)cc3nc21 | -2% | -2% | ? | 15% | 8.5µM* | .
Cc1c(C(=O)N2CCc3ccccc3C2)sc2nc(-c3ccccc3)cn12 | -13% | -4% | 21µM* | 0% | ? | 2%
Cn1nc(-c2ccc(OCC(=O)Nc3ccccc3)cc2)c2ccccc2c1=O | -2% | -6% | ? | -1% | 1% | -40%
